Assay outcomes: PubChem, The Scripps Research Institute Molecular Screening Center
Rows were chosen to be rich in hits. Some 3.4% of all compounds tested hit in one or more screens of this group.
GPR151 activ = human GPR151 activation | activation, % at 11.2 µM | AID 1508602 | Q8TDV0 | PathHunter beta-arrestin GPR151 cells, luminescence | 1% of 650,000 active; in the data active = activation above about 4.9%;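 note: 0% = median of compound wells and 100% = cells with positive control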
FBW7 act = human FBW7 E3 ligase activation, primary screen | Q969H0 | AlphaScreen FBW7–phospho-cyclin E peptide binding, activator screen | normalized activity (activation), % at 26.1 µM | 0.13% of 650,000 active; in the data active = normalized activity above about 1.9%;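 note: purified mutant Fbw7 with reduced substrate affinity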
MITF primary = human MITF inhibition, primary screen | 0.91% of 650,000 active | AID 1259374 | O75030 | inhibition, % at 2.6 µM | AlphaScreen MITF homodimerization, bead proximity signal; in the data active = inhibition above about 50%;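 note: 0% = vehicle wells with protein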
TEAD-YAP block = TEAD-YAP interaction inhibition; HEK-TIYL cells, TEAD-Gal4/YAP UAS-luciferase luminescence; inhibition, % at 9.12 µM; 1.4% of 640,000 active; AID 1259422; in the data active = inhibition above about 32%;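 note: 0% = median of test compound wells and 100% = reference inhibitor wells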
Numbers without * were called inactive.

SMILES	GPR151 activ	FBW7 act	MITF primary	TEAD-YAP block
O=C1NC(=O)N(c2ccc(F)cc2)C(=O)/C1=C/c1ccco1	1	0	73*	-1
CCOc1ccc2nc(-c3ccc(N)cc3)sc2c1	-1	0	5	35*
CCc1ccc(-c2nc(CS(=O)CC(=O)NCc3ccccc3Cl)c(C)o2)cc1 (stereo not drawn)	0	0	-2	0
O=S(=O)(NCCc1csc2nc(-c3ccc(F)cc3)nn12)c1ccc(Cl)cc1	-1	0	14	-4
Cc1ccccc1N1C(=O)C(Cc2ccccc2)S/C1=C(/C#N)C(N)=O (stereo not drawn)	1	0	8	9
Cc1cc(=O)oc2cc(NC(=O)Cn3ncc4c3-c3ccccc3OC4)ccc12	0	0	-1	49*
CCn1c(=O)n(-c2ccccc2)c(=O)c2c3c(sc21)CN(C(C)=O)CC3	1	1	0	3
COc1ccc(CCNc2nc(Nc3ccc(N4CCOCC4)cc3)ncc2C)cc1	3	0	20	64*
O=C(Nc1ccccc1)c1cccc(N2CCN(c3ccccn3)CC2)n1	4	0	-15	-15
CCn1c(=O)c2ccccc2n2c(SCC(=O)NC3CCCCC3)nnc12	0	0	-5	-2
CN(C)CCN(CC1CCCC1)C(=O)Nc1ccc(-c2cn[nH]c2)cc1N(C)CCN(C)C	1	0	12	36*
NCCOc1cc(C(=O)Nc2ccc3[nH]ncc3c2)ccn1	-1	1	5	72*
COc1cc(C(C)=O)ccc1OS(=O)(=O)c1cn(C)c(=O)n(C)c1=O	1	0	-3	3
CCOC(=O)c1cnc2c(C)c(Cl)ccc2c1Nc1ccc(C)c(Cl)c1	3	0	5	3
COc1cccc(C(=O)N(CCCO)Cc2cc3ccc(OC)cc3[nH]c2=O)c1	2	0	-2	1
Oc1ccc(/C=N/Nc2nnc3c(n2)[nH]c2ccccc23)c(O)c1	0	-1	19	56*
CSc1ccc(NC(=O)Nc2cccn(Cc3ccc(C)cc3)c2=O)cc1	0	0	-4	33*
Oc1c(C(Nc2ccccn2)c2cccnc2)cc(Cl)c2cccnc12 (stereo not drawn)	0	0	85*	58*
COc1ccc(C(=O)Oc2ccc(C=C3C(=O)NC(=O)NC3=O)cc2OC)cc1	-2	-1	9	8
CC(C)(C)c1ncn(-c2ccc(Nc3nccc(-c4cncc(N5CCOCC5)c4)n3)cc2)n1	4	0	-12	74*
COc1ccc(C2NC(C(=O)O)C3C(=O)N(c4ccc(F)cc4)C(=O)C23)c(OC)c1OC (stereo not drawn)	1	0	8	0
CCCOC(=O)C1=C(C)NC2=C(C(=O)CC(c3ccc(OC)c(OC)c3)C2)C1c1cccc(C)c1 (stereo not drawn)	2	0	-10	33*
CSc1ccc(-c2cc(=O)c3cc(O)ccc3o2)cc1	-3	0	-5	44*
CCOc1ccc(NS(=O)(=O)c2ccc(F)c(F)c2F)cc1	1	1	15	18
Cc1ccc(NC(=O)CSc2nc3n[nH]c(C)c3c(=N)n2-c2ccc(Cl)c(C)c2)cc1	1	0	8	1
SMILES	GPR151 activ	FBW7 act	MITF primary	TEAD-YAP block
COc1ccc(C2CC(=O)C3=C(C2)NC(C)=C(C(=O)OC2CCCC2)C3c2ccccc2F)cc1OC (stereo not drawn)	-1	0	-16	48*
COc1ccc(-c2nnc3n2N=C(c2ccc(C)cc2)CS3)cc1	0	0	1	52*
Cc1cccc(-n2ncc3c(N4CCCC(C)C4)ncnc32)c1 (stereo not drawn)	-3	0	-16	96*
COc1ccc(-c2cccc(C(=O)NCc3ccc4c(c3)OCO4)c2)cc1	0	0	-3	1
COc1ccccc1C(Nc1cc(C)ccn1)c1ccc2cccnc2c1O (stereo not drawn)	0	0	24	84*
C[C@]12C=CC(=O)C=C1CCC1C2[C@@H](O)C[C@@]2(C)C1CC[C@]2(O)C(=O)COC(=O)CCC(=O)O (stereo partly drawn)	1	8.0*	2	-7
Cc1cccc(C)c1OCC(=O)N/N=C/c1cn(C)c2ccccc12	1	0	0	51*
CC(=O)NC(=S)NNC(=O)c1ccccc1OCc1ccccc1	-2	-1	0	63*
NC(CSC1CCCCO1)C(=O)O (stereo not drawn)	1	0	-8	-15
